Reference: PubChem BioAssay AID1851 (National Center for Advancing Translational Sciences (NCATS), 2009)
Out of some 16,000 compounds screened, about 5,700 (36%) were called active. Not shown: some 24% with an inconclusive outcome. Calls follow the shape of the dose curve; as a rule, active = well fitted curve in the direction sought with a large enough effect; inconclusive = small, poorly fitted or top-dose-only effect, or effect the other way; inactive = no such curve, though single readings can be large or run the other way. The list shows a part of the results.

Each molecule was assayed against Cytochrome P450 1A2 (Homo sapiens) (UniProt P05177) (assay: Cytochrome panel assay with activity outcomes). Details: recombinant CYP, pro-luciferin dealkylation, luminescence, p450-cyp1a2; series mostly up to 57.1 µM.
% is scaled to controls: 0 for no effect and ±100 for the full control effect.

Cytochrome P450 1A2 (Homo sapiens), sequence (P05177 whole entry, looked up): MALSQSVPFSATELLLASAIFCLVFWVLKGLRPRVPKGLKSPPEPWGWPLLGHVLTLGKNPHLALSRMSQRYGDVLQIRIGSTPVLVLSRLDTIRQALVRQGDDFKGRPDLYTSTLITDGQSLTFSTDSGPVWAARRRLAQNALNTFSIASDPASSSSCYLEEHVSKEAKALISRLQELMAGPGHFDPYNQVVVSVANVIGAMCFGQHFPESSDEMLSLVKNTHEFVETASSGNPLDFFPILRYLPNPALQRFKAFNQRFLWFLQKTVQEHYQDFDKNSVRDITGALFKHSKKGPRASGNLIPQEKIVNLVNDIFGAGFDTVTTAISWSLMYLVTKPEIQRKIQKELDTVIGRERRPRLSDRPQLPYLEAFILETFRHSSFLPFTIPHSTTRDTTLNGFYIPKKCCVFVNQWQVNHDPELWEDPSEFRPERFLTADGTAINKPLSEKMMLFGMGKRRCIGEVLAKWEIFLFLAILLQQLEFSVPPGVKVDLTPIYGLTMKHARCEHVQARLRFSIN

SMILES	AC50	activity, negative = inhibition
COc1ccc2[nH]cc(CCNc3ncncc3-c3ccccc3C(F)(F)F)c2c1	10 µM (active)	
CCOC(=O)CCCNC(=O)c1cncc(Br)c1	12.6 µM (active)	
C=CCNC(=O)c1ccc(-c2nc(-c3ccc(Cl)c(Cl)c3)cs2)cc1	inactive	
Clc1cccc(Cl)c1CSc1nnc(/C=C/c2ccccc2)o1	4.47 µM (active)	
CN(C)c1ncc2nc(-c3cc(F)cc(F)c3)c(=O)n(Cc3ccc(F)cc3)c2n1	inactive	
CCN(Cc1ccncc1)C(=O)[C@@H](CO)c1ccccc1	15.8 µM (active)	
Cc1ccc(C)c(/C(O)=C2\C(=O)C(=O)N(Cc3cccnc3)C2c2cccnc2)c1 (stereo not drawn)	25.1 µM (active)	
CN(C)Cc1ccccc1-c1nc(N(C)Cc2ccco2)c2ccccc2n1	0.794 µM (active)	
O=C(N/N=C/c1c[nH]c2ccc(Br)cc12)c1ccn(Cc2ccc(Cl)cc2)n1	3.16 µM (active)	
O=C(c1cc(C(F)(F)F)cc(C(F)(F)F)c1)N1CCC2(CC1)CN(c1ccccc1)C2	inactive	
COc1ccc(NC(=O)/C(=C\c2cc(OC)c(OC)cc2[N+](=O)[O-])NC(=O)c2ccccc2)cc1	inactive	
O=C1Oc2ccccc2C2(O)C3CCCCCC3C12 (stereo not drawn)	inactive	
CC(=O)N(CC(=O)O)c1ccccc1C(=O)O	inactive	
CCOC(=O)c1ccc(NC(=O)Nc2ccc3c4c(cccc24)C(=O)N3CC)cc1	1.58 µM (active)	
O=C1CCC[C@@H](C(C(=O)OCc2ccccc2)C(=O)OCc2ccccc2)C1		-9.68% [at 11.4 µM] (inactive)
CCNC(=S)NNC(=O)CCn1c2ccccc2c2ccccc21	2.82 µM (active)	
CC(C)CC(=O)Nc1ccccc1-c1nnn(CC(=O)N2CCc3ccccc3C2)n1	inactive	
CCOC(=O)C(C)Sc1ncc(OC)c(Sc2ccc(Cl)cc2)n1 (stereo not drawn)	12.6 µM (active)	
COc1ccccc1CN1CCCC2(CCNCC2)C1	inactive	
COC(=O)[C@@]1(Cc2ccccc2)[C@H]2c3cc(C(=O)N4CCCC4)n(Cc4ccsc4Br)c3C[C@H]2CN1C(=O)c1ccccc1	inactive	
CC(C)(C)NC[C@H](O)COc1cccc2c1CCCC2=O	inactive	
COc1ccc(-c2cc(C(F)(F)F)nc(NC3CCCC3)n2)cc1OC	2.82 µM (active)	
CN(Cc1ccco1)c1ccnc(-c2cccc(NS(C)(=O)=O)c2)n1	1.26 µM (active)	
CC[N+](CC)(CC(=O)Nc1c(C)cccc1C)Cc1ccccc1	inactive	
N[C@@H](CSC(=O)c1ccccc1)C(=O)O		-14.7% [at 11.4 µM] (inactive)
O=C(CSc1nc2ccccc2c2ccccc12)c1ccccc1	0.251 µM (active)	
COc1ccc(-n2ccnc2SCC(=O)Nc2ccccc2)cc1	12.6 µM (active)	
CNc1ncnc2c1ncn2[C@@H]1O[C@@H](CO)[C@H](O)[C@@H]1O	inactive	
